# What was measured:
# Test in all cases: DAPPL (digital affinity profiling via proximity ligation, sequencing); 10 mM Tris-HCl pH 7.5, 50 mM NaCl, 1 mM DTT, 4% glycerol, room temperature, 30 min; GST-TFs on glutathione beads, 16-mer random dsDNA library, 0.1% formaldehyde crosslink after washing; high values mean tight binding
# FEV = molecular target: T1, FEV (Homo sapiens, UniProt Q99581 1-238); settings: protein: recombinant; tags: N-terminal GST; dsDNA, one strand shown
# T1 sequence: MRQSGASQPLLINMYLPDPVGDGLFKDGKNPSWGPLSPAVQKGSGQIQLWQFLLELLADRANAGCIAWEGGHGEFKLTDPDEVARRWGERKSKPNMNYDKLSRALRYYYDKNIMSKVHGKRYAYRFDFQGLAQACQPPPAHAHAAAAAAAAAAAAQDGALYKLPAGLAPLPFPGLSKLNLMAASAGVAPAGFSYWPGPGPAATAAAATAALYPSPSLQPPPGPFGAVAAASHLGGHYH
# Procedure, shortened: (§1)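 Binding signal is given per hexamer as its read frequency for a factor divided by its frequency in the tag-only sample. GST-fused human transcription factors were expressed in yeast, captured on glutathione beads, barcoded with DNA and pooled with that sample, then incubated with 200 nmole of a 16-mer random double-stranded DNA library in Tris/NaCl/DTT/glycerol buffer for 30 min at room temperature. The pools were then washed, crosslinked, proximity-ligated, amplified by PCR and sequenced on an Illumina NextSeq500.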
# ETV5 = ETV5 (Homo sapiens, UniProt P41161 1-510); settings: protein: recombinant; tags: N-terminal GST; dsDNA, one strand shown
# Procedure, shortened: as §1
# HSF1 = HSF1 (Homo sapiens, UniProt Q00613 1-529); settings: protein: recombinant; tags: N-terminal GST; chain copies: 3; dsDNA, one strand shown
# Procedure, shortened: as §1
# SPIC = molecular target: T2, SPIC (Homo sapiens, UniProt Q8N5J4 1-248); settings: protein: recombinant; tags: N-terminal GST; dsDNA, one strand shown
# T2 sequence: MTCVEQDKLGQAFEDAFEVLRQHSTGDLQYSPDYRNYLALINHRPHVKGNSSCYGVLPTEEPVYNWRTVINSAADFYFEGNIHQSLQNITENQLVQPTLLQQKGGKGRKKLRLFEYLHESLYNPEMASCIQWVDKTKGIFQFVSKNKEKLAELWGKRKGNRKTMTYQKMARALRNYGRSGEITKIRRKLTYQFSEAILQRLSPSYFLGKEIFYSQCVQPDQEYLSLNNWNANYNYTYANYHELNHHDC
# Procedure, shortened: as §1
# ELF4 = ELF4 (Homo sapiens, UniProt Q99607 1-663); settings: protein: recombinant; tags: N-terminal GST; dsDNA, one strand shown
# Procedure, shortened: as §1
# ELK4 = molecular target: T3, ELK4 (Homo sapiens, UniProt P28324-2 1-405); settings: protein: recombinant; tags: N-terminal GST; dsDNA, one strand shown
# T3 sequence: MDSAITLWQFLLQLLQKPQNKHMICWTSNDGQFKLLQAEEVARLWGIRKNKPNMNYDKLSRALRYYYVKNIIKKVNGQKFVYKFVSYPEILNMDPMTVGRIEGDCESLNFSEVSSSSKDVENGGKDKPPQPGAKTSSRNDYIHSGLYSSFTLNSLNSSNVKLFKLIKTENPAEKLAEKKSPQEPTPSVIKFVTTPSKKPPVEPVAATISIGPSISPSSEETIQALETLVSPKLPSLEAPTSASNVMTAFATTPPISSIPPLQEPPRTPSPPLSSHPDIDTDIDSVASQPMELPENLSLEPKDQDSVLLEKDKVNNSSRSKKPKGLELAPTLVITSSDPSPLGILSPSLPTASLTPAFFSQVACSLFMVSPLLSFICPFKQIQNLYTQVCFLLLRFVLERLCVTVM
# Procedure, shortened: as §1
# ETV2 = molecular target: T4, ETV2 (Homo sapiens, UniProt O00321 1-342); settings: protein: recombinant; tags: N-terminal GST; dsDNA, one strand shown
# T4 sequence: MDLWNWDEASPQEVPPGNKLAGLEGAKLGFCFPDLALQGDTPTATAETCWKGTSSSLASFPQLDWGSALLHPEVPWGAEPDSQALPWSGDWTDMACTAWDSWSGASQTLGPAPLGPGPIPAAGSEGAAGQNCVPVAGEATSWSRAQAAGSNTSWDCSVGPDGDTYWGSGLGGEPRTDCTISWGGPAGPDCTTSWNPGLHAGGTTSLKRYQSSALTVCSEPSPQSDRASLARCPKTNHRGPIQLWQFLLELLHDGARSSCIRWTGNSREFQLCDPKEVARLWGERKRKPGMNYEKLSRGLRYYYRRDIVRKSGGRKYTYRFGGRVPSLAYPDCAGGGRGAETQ
# Procedure, shortened: as §1
# ELF3 = molecular target: T5, ELF3 (Homo sapiens, UniProt P78545 1-371); settings: protein: recombinant; tags: N-terminal GST; dsDNA, one strand shown
# T5 sequence: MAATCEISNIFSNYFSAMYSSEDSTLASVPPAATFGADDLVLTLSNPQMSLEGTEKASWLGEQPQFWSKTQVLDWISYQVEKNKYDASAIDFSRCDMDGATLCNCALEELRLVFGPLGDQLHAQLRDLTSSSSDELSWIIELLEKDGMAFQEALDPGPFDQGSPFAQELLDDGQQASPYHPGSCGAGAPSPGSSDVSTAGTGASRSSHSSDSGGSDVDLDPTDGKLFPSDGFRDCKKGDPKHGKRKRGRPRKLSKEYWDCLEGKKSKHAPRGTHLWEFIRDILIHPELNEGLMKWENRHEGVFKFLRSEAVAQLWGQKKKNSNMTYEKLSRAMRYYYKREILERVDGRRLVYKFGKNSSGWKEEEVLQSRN
# Procedure, shortened: as §1
# CRX = CRX (Homo sapiens, UniProt O43186 1-299); settings: protein: recombinant; tags: N-terminal GST; dsDNA, one strand shown
# Procedure, shortened: as §1
# ETV1 = ETV1 (Homo sapiens, UniProt P50549 1-477); settings: protein: recombinant; tags: N-terminal GST; dsDNA, one strand shown
# Procedure, shortened: as §1
# ERF = molecular target: T6, ERF (Homo sapiens, UniProt P50548 1-548); settings: protein: recombinant; tags: N-terminal GST; dsDNA, one strand shown
# T6 sequence: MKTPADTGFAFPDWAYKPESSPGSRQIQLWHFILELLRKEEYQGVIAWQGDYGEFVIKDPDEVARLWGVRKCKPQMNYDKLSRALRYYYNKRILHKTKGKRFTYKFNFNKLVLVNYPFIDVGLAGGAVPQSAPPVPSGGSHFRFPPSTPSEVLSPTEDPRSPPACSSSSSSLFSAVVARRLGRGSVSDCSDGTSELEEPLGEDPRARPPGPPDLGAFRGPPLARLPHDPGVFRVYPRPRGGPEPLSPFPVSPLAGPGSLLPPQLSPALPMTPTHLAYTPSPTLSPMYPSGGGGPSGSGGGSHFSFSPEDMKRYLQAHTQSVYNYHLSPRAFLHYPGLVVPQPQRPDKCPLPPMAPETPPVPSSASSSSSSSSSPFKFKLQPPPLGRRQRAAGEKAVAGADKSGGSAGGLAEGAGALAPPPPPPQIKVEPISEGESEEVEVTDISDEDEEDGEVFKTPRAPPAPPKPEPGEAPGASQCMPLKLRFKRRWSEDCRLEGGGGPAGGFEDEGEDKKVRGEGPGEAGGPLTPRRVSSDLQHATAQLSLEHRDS
# Procedure, shortened: as §1
# ETV3L = molecular target: T7, ETV3L (Homo sapiens, UniProt Q6ZN32 1-361); settings: protein: recombinant; tags: N-terminal GST; dsDNA, one strand shown
# T7 sequence: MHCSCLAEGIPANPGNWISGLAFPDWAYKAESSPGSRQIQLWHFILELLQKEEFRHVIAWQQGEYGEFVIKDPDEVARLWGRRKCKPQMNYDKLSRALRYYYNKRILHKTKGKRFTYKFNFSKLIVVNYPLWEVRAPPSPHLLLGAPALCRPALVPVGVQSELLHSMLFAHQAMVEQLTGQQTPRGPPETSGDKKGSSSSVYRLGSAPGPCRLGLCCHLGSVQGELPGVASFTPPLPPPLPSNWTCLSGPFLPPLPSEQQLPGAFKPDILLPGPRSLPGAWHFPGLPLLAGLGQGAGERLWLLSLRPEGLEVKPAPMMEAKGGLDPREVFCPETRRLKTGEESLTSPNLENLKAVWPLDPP
# Procedure, shortened: as §1
# ETS2 = molecular target: T8, ETS2 (Homo sapiens, UniProt P15036 1-469); settings: protein: recombinant; tags: N-terminal GST; dsDNA, one strand shown
# T8 sequence: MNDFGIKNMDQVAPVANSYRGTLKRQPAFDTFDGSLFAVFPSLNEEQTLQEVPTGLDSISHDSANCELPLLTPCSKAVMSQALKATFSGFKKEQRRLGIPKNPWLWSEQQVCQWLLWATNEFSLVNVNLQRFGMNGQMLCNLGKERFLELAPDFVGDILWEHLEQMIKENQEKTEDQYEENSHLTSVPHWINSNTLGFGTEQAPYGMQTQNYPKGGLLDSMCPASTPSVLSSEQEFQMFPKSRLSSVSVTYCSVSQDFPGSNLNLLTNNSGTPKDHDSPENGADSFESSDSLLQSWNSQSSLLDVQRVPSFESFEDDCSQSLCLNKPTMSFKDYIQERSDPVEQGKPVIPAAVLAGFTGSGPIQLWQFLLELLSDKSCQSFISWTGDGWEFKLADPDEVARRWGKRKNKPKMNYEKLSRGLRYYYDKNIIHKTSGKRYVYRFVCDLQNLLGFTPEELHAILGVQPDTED
# Procedure, shortened: as §1
# SPDEF = molecular target: T9, SPDEF (Homo sapiens, UniProt O95238 1-335); settings: protein: recombinant; tags: N-terminal GST; dsDNA, one strand shown
# T9 sequence: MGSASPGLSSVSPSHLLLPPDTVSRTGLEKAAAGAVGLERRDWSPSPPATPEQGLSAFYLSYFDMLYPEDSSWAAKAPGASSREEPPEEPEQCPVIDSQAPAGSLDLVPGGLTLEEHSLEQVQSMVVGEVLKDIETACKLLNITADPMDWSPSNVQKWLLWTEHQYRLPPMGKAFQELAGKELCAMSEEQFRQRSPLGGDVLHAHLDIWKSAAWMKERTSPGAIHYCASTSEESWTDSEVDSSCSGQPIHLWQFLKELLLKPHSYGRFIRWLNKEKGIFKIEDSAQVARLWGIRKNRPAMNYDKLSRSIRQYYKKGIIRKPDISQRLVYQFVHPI
# Procedure, shortened: as §1
# ETV7 = molecular target: T10, ETV7 (Homo sapiens, UniProt Q9Y603 1-341); settings: protein: recombinant; tags: N-terminal GST; dsDNA, one strand shown
# T10 sequence: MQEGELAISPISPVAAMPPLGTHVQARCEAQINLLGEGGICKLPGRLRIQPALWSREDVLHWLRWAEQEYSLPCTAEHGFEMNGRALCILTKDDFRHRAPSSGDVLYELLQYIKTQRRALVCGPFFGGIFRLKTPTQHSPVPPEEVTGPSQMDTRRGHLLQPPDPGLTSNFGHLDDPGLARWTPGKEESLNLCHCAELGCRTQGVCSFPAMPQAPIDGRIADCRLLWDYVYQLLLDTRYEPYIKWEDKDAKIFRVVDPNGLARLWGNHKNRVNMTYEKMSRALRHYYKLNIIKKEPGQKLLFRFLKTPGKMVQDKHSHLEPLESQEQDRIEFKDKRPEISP
# Procedure, shortened: as §1
# ELF5 = molecular target: T11, ELF5 (Homo sapiens, UniProt Q9UKW6-2 1-255); settings: protein: recombinant; tags: N-terminal GST; dsDNA, one strand shown
# T11 sequence: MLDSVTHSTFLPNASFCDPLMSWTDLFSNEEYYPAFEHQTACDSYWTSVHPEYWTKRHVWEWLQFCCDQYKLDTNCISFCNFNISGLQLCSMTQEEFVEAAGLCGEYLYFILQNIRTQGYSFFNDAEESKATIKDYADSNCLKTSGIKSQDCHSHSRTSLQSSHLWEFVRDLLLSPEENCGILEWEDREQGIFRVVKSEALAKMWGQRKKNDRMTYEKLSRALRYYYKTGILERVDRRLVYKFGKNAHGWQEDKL
# Procedure, shortened: as §1
# ETV3 = molecular target: T12, ETV3 (Homo sapiens, UniProt P41162-2 1-143); settings: protein: recombinant; tags: N-terminal GST; dsDNA, one strand shown
# T12 sequence: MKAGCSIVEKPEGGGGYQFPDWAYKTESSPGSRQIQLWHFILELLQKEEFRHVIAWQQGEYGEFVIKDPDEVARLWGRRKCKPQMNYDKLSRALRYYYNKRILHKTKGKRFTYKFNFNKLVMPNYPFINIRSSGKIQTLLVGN
# Procedure, shortened: as §1
# ETV6 = ETV6 (Homo sapiens, UniProt P41212 1-452); settings: protein: recombinant; tags: N-terminal GST; dsDNA, one strand shown
# Procedure, shortened: as §1
# CRX, sequence (O43186 whole entry): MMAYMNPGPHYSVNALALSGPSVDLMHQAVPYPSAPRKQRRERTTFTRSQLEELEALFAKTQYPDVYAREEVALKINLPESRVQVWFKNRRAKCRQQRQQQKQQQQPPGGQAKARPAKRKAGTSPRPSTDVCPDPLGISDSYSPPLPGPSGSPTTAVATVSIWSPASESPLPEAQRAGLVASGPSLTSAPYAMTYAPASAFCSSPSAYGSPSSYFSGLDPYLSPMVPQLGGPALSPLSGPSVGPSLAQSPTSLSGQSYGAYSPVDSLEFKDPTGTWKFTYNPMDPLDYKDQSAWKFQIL
# ETV6, sequence (P41212 whole entry): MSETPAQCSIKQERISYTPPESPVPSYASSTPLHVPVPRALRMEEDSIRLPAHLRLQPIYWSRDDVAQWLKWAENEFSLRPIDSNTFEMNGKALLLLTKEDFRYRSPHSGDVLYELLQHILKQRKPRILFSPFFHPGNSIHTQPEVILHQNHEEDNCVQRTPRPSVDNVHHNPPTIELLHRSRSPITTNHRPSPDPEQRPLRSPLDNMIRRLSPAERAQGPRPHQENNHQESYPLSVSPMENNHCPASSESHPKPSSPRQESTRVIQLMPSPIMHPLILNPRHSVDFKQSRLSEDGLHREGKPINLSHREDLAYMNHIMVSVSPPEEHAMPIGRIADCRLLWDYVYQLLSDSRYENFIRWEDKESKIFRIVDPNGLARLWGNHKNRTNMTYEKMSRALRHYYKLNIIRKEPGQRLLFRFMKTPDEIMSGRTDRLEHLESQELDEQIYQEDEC
# HSF1, sequence (Q00613 whole entry): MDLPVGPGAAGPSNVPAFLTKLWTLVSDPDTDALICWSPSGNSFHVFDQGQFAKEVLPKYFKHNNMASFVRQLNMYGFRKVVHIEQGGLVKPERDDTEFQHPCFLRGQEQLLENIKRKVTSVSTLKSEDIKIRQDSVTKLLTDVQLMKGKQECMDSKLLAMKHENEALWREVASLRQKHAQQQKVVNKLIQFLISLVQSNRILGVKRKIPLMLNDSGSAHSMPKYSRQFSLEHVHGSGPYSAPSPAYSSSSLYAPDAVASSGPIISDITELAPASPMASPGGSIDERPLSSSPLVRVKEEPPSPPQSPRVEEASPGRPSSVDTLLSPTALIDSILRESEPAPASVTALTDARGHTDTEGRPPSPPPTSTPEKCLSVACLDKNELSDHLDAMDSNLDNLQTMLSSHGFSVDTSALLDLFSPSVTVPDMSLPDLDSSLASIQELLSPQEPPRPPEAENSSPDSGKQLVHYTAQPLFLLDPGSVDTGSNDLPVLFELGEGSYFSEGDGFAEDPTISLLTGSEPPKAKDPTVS
# ETV5, sequence (P41161 whole entry): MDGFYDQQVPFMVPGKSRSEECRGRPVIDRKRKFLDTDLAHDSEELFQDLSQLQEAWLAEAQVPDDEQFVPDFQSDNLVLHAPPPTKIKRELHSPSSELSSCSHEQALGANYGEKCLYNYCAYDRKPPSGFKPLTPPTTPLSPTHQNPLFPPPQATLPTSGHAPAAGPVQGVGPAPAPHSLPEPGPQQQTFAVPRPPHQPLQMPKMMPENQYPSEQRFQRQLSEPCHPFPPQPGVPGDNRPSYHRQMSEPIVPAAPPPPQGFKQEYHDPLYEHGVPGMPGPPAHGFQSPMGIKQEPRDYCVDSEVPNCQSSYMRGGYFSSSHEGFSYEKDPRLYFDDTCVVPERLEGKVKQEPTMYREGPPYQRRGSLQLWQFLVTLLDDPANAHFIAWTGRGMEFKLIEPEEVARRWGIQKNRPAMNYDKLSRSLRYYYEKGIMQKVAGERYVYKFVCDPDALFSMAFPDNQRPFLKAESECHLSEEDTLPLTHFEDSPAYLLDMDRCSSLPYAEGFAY
# ELF4, sequence (Q99607 whole entry): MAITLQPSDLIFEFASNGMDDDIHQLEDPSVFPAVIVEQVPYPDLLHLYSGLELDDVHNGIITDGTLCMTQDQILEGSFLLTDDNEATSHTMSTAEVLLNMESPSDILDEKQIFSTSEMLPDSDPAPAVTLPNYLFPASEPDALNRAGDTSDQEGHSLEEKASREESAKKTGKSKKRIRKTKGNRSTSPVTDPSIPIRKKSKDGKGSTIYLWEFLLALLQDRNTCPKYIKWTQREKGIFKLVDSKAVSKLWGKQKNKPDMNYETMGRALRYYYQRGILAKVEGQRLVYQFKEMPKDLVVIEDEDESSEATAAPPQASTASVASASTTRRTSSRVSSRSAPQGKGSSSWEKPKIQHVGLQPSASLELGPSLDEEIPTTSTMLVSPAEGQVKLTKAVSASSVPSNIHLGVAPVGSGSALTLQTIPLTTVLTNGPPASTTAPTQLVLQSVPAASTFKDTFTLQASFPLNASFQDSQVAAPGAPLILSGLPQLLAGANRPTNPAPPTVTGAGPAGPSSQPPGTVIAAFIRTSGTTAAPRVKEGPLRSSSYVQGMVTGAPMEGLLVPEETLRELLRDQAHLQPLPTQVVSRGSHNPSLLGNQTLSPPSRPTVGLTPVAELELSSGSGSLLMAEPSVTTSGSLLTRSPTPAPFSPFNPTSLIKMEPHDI
# ETV1, sequence (P50549 whole entry): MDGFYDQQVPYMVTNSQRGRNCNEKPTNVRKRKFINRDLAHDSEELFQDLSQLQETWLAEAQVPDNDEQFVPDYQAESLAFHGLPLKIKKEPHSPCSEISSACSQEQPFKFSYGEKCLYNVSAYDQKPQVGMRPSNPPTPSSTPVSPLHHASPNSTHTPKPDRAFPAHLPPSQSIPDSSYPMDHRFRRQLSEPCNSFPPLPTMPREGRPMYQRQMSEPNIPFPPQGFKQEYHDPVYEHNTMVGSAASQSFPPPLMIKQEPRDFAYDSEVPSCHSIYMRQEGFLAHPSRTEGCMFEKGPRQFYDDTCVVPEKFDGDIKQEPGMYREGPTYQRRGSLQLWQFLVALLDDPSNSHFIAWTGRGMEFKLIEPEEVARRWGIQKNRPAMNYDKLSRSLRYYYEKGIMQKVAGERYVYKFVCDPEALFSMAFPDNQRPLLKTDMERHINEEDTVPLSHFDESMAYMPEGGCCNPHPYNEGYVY
sequence,measurement,setting,value
TTTTTT,binding signal,FEV,"1.17 fold enrichment (6-mer frequency, TF over GST control)"
same,binding signal,ETV5,"1.23 fold enrichment (6-mer frequency, TF over GST control)"
same,binding signal,HSF1,"1.23 fold enrichment (6-mer frequency, TF over GST control)"
same,binding signal,SPIC,"1.3 fold enrichment (6-mer frequency, TF over GST control)"
same,binding signal,ELF4,"1.19 fold enrichment (6-mer frequency, TF over GST control)"
same,binding signal,ELK4,"1.17 fold enrichment (6-mer frequency, TF over GST control)"
same,binding signal,ETV2,"1.4 fold enrichment (6-mer frequency, TF over GST control)"
same,binding signal,ELF3,"1.33 fold enrichment (6-mer frequency, TF over GST control)"
same,binding signal,CRX,"1.24 fold enrichment (6-mer frequency, TF over GST control)"
same,binding signal,ETV1,"1.36 fold enrichment (6-mer frequency, TF over GST control)"
same,binding signal,ERF,"1.18 fold enrichment (6-mer frequency, TF over GST control)"
same,binding signal,ETV3L,"1.18 fold enrichment (6-mer frequency, TF over GST control)"
same,binding signal,ETS2,"1.09 fold enrichment (6-mer frequency, TF over GST control)"
same,binding signal,SPDEF,"1.22 fold enrichment (6-mer frequency, TF over GST control)"
same,binding signal,ETV7,"1.26 fold enrichment (6-mer frequency, TF over GST control)"
same,binding signal,ELF5,"1.14 fold enrichment (6-mer frequency, TF over GST control)"
same,binding signal,ETV3,"1.2 fold enrichment (6-mer frequency, TF over GST control)"
same,binding signal,ETV6,"1.11 fold enrichment (6-mer frequency, TF over GST control)"

# — article PMC7862700, “An all-to-all approach to the identification of sequence-specific readers for epigenetic DNA modifications on cytosine”
